High-throughput results (PubChem)
A selection: hits, their analogues and other compounds. The true share with any hit is near 21%.
Pf growth 48h = P. falciparum growth inhibition at 48 hours (one generation) | P. falciparum luciferase growth in erythrocytes, 48 h | 310,000 compounds, 5.9% hits | Potency, µM (top dose mostly 28.7 µM), for the others: top-dose activity change, negative = inhibition, usual class: inhibitors; further: potency means the concentration at half of the fitted maximal effect; on the % scale 0 is the no-effect control and ±100 the full control effect
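In quantitative HTS format, infected erythrocytes bearing luciferase-reporter parasites were treated for a single generation at 37 C. Luminescence after adding detection reagent served as the growth measure.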
HCV inhibitor = blocks hepatitis C virus. Huh7.5.1 HCVcc-Cre infection, luciferase reporter, 44 h. Potency, µM (series often up to 41.8 µM), for the others: top-dose activity change, negative = inhibition, most hits filed as inhibitors. 340,000 compounds, 3.4% hits. AID 651820; further: potency means the concentration at half of the fitted maximal effect; on the % scale 0 is the no-effect control and ±100 the full control effect
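Infectious HCV cell culture screen: compound-treated cells (1,000/well, pre-plated 4 h) are infected with HCVcc-Cre at roughly 0.5 moi and grown 44 h. Infection is quantified by luciferase signal after 15 min substrate incubation at room temperature.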
Shiga toxin inh = blocks Shiga toxin action in Vero cells; 290,000 compounds, 9.2% hits; Vero cells, Shiga toxin protein synthesis inhibition reporter; inhibition, % at 38.7 µM; AID 2315; in the data active means inhibition mostly above about 28%, no sharp cut-off; inactive means mostly below about 43%; further: 0% is about no effect
HCMV antiviral = blocks human cytomegalovirus replication. HFF cells, HCMV-luciferase reporter, 72 h; stronger effect = lower value. 410,000 compounds, 4.5% hits. activity change, negative = inhibition, % at 57.5 µM. AID 1259415; in the data active means activity change below about -60%; inconclusive means no clear call, values can overlap the other calls; inactive means above about -39%; further: on the % scale 0 is the no-effect control and ±100 the full control effect
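Screen run at 2 compound doses on HFFs infected with reporter HCMV, MOI 1 PFU/cell. Luciferase activity from cell lysates at 72 h post infection gave inhibition relative to buffer-only and Salinomycin wells.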
Pf growth 96h = P. falciparum growth inhibition at 96 hour, primary screen for plastid delayed-death inhibitors | 320,000 compounds, 6.9% hits | Potency, µM (series often up to 28.7 µM), without a hit: top-dose activity change, negative = inhibition, hits mostly inhibitors | P. falciparum luciferase reporter growth, 96 h; further: potency means the concentration at half of the fitted maximal effect; on the % scale 0 is the no-effect control and ±100 the full control effect
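Two-generation exposure (96 h) targets delayed-death phenotype. Reporter parasites carrying integrated firefly luciferase, in red cells at 2% hematocrit and 0.05% parasitemia final, kept at 37 C, 5% CO2; luminescence loss indicates inhibition.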
Cycloheximide cs = affects cycloheximide protein synthesis inhibition readout, counter-screen; cell reporter, cycloheximide protein synthesis inhibition counterscreen; max response, %; 300,000 compounds, 12% hits; AID 2314; in the data active means max response mostly above about 13%, no sharp cut-off; inactive means mostly below about 14%; further: read at 38.3 µM for the half of the compounds with a filed dose; 0% is about no effect
* hit, by the source's call; i = inactive; ? = inconclusive; nt = no result shown; [ ] = another dose, or the depositor's remark. Unless noted, the call rests on the fitted dose curve; in most records, active means well fitted inhibition curve with a large enough effect; inconclusive means small, poorly fitted or top-dose-only effect, or another doubt; inactive means no such curve, though single readings can be large or run the other way.

SMILES	Pf growth 48h	HCV inhibitor	Shiga toxin inh	HCMV antiviral	Pf growth 96h	Cycloheximide cs
COC(=O)CCSCC(=O)N1N=C(c2ccc(OC)cc2)CC1c1cccc(OC)c1OC (configuration not stated)	-25%	21%	-17	39	1%	-4
COc1ccccc1C(=O)N/N=C/C(C)=C/c1ccccc1	15%	9%	113	25	-6%	19*
COc1ccc(NC(=O)COc2ccc(/C=C/c3cccc[n+]3C)cc2OC)cc1	0.93µM*	-20%	-4	-29	5%	-5
COc1cccc(C(=O)/C=C/Nc2cc(C)ccc2O)c1	?	2.2µM*	88*	-79*	-3%	51*
CCOc1ccccc1-n1c(SCC(=O)NC(C)(C)C)nnc1-c1ccoc1C	13µM*	18%	9	-24	?	18
CCOc1ccccc1C(=O)Nc1nnc(CC)s1	23%	11µM*	25*	33	?	14*
COc1ccc(NC(=O)C2CCCN(S(=O)(=O)c3ccc4[nH]c(=O)ccc4c3)C2)cc1OC (configuration not stated)	24%	9%	12	-6	12µM*	25
CCCNC(=O)C1CCN(S(=O)(=O)c2cccs2)CC1	27%	22%	1	-27	26%	8
COc1ccc(CNCCc2ccc(Cl)cc2)cc1OCc1ccccc1	2%	?	-12	nt	-11%	-6
O=c1cc(NCCc2ccccc2)c2ccccc2o1	?	?	42*	-11	9%	24*
O=Cc1ccc(C(=O)OCC(=O)NC(=O)Nc2ccccc2F)cc1	nt	4%	nt	nt	nt	nt
Cc1nc(-c2ccc(-c3ccon3)s2)no1	122%	-7%	53*	19	34%	21*
Cc1ccc2c(C)nc(Nc3nc(CSc4nnc(C)s4)cc(=O)[nH]3)nc2c1	?	?	-14	-99*	?	-3
CCOC(=O)C1=C(C)Nc2nnnn2C1c1ccc(OC)c(Br)c1 (configuration not stated)	?	-12%	-9	21	12µM*	-4
CCOC(=O)N1CCN(S(=O)(=O)c2ccc(C(=O)N(CCCN(C)C)c3nc4ccc(CC)cc4s3)cc2)CC1	6.6µM*	?	30	-62*	?	17*
Cc1cccc(-n2cnc3c(sc4nc(N5CCOCC5)c5c(c43)CCCC5)c2=O)c1	2.1µM*	18µM*	-7	?	?	-2
CCN(CC)Cc1c(O)ccc2c(=O)c(-c3ccc4c(c3)OCCO4)coc12	?	?	15	?	?	6
Cc1ccc(C(OCC(O)CN2CCCCC2CO)c2ccccc2)cc1 (configuration not stated)	?	-19%	-7	-13	1.7µM*	-2
CN(Cc1ccc(C(C)(C)C)cc1)C(=O)Cc1ccc(S(=O)(=O)N2CCOCC2)s1	9.3µM*	?	nt	-23	13µM*	nt
CCc1cccc(NC(=O)COC(=O)CSc2ccc(C)cc2)c1	nt	nt	nt	-4	nt	nt
CN1CCN(c2nc3ccccc3nc2NS(=O)(=O)c2ccc(Br)cc2)CC1	nt	32%	nt	35	nt	nt
CCc1cccc(NC(=O)CSc2nc3c(c(=O)[nH]2)CCCC3)c1	-9%	-15%[0.335 µM]	-8	nt	8.3µM*	-5
CC1CCCC(C)N1C(=O)c1ccc(S(=O)(=O)NCc2ccco2)cc1 (configuration not stated)	-15%	11%	46*	-76*	-8%	27*
COc1cc(C(=O)NC(C)C2CC3CCC2C3)cc(OC)c1OC (configuration not stated)	116%	-12%	3	109	-10%	-1
CN1CCN(C(=O)c2cc3nc(-c4ccccc4)cc(-c4ccccc4)n3n2)CC1	?	11µM*	-6	-2	nt	-1
SMILES	Pf growth 48h	HCV inhibitor	Shiga toxin inh	HCMV antiviral	Pf growth 96h	Cycloheximide cs
CCC(C)NC(=O)c1cc(-c2cccc(OC)c2)on1 (configuration not stated)	nt	nt	nt	97	nt	nt
CC(=O)Nc1ccn(C2CC3OCC(NC(=O)C(NC(=O)OC(C)(C)C)C(C)OCc4ccccc4)C3O2)c(=O)n1 (configuration not stated)	nt	nt	32	nt	nt	4
O=C(c1cnn(C(=O)COc2ccccc2F)c1)c1cc(F)ccc1O	?	-1%	25	-34	-13%	-2
C/C(CC(=O)Nc1ccccn1)=N\NC(=O)C(=O)Nc1cccc(C)c1	72%	-5%	15	-11	?	-1
Cc1ccc(-c2nnc(-c3ccc(NC(=O)Cc4cccs4)cc3)o2)cc1	7%	?	7	-85*	4%	6
COc1ccc(-c2ccc3c(N)c(C(=O)Nc4cccc(C)c4)sc3n2)cc1	nt	nt	17	-33	nt	43*
O=C(Cc1ccc([N+](=O)[O-])cc1)N1N=C(C2CC2)CC1(O)C(F)(F)F (configuration not stated)	-13%	4%	1	-29	?	1
COc1ccc(-c2c(C(=O)c3ccccc3)[nH]c(N)c2C(=O)c2ccc(Br)cc2)cc1OC	nt	nt	nt	3	nt	nt
CCOc1ccc2oc(-c3ccccc3)c(C(=O)N(C)C)c2c1	-20%	?	-17	-62*	nt	-4
Fc1ccc(-n2nnnc2-c2ccccc2Cl)cc1	7%	21%	-6	-67*	-5%	1
CCNc1nc2nc3ccc(C)cn3c(=O)c2cc1C(=O)NCC1CCCO1 (configuration not stated)	5%	10%	-8	26	38%	-1
COc1cccc(NC(=O)C(c2ccccc2)N2CCNC(=O)C2)c1 (configuration not stated)	8%	nt	-7	nt	-4%	-1
COc1ccc(NC(=O)c2nn(C)c(C(=O)Nc3ccc(OC)cc3)c2[N+](=O)[O-])cc1	7%	-2%	nt	74	?	-4
CCC(C)NC(=O)Nc1ccc(F)c(Cl)c1 (configuration not stated)	20%	-23%	34	-62*	-11%	23*
CC(C)Cn1cnc2c(c(-c3ccccc3)c(-c3ccccc3)n2Cc2ccco2)c1=N	nt	11µM*	-6	-28	2.1µM*	-4
CCn1c(=N)n(CC(=O)c2ccc(OC)cc2)c2ccccc21	35%	-15%	6	23	31%	19
CCCc1ccc(-c2ccc(/C=C/C(=O)O)cc2)nc1	82%	5%	61*	?	?	33
COc1cc(/C=C(\C#N)c2ccccn2)ccc1OCc1ccccc1	9.3µM*	?	77*	-27	?	31*
O=C1NC(=O)C2(CCCc3ccccc32)N1 (configuration not stated)	14%	-22%	-5	0	-26%	-3
S=C1NC[C@H](CC2CCCCC2)N1CC1CCCCC1	?	?	-16	?	?	-1
CCc1cccc(-n2c(C)nc3c(cnn3-c3ccc(C)c(C)c3)c2=O)c1	nt	nt	nt	-30	nt	nt
N#Cc1c(/N=C/c2cccs2)sc2c1CCC2	87%	?	12	33	nt	6
CC1(C)CSC(=NCCc2ccccc2)N1	17%	?	54*	-1	28%	14*
CC(=O)Nc1cccc(NC(=O)COc2ccc3c(c2)OCO3)c1	59%	-11%	60*	64	1%	27*
N#CCc1ccc(NC(=O)Nc2cccc3ccccc23)cc1	25%	-13%	22	nt	28%	16*
COc1ccc(CCNC(=O)CCc2nnc(Cc3ccc4c(c3)OCO4)o2)c(OC)c1	-5%	nt	-7	?	0%	-2
CCOCCOC(=O)c1ccc2c(c1)N(Cc1ccccc1C#N)C(=O)c1ccccc1S2(=O)=O	nt	nt	nt	-2	nt	nt
